Bioassay records: PubChem BioAssay, several laboratories
Shown are actives, neighbours in structure and some others; about 0.44% of the full set was active somewhere.
YopH PTP inh: blocks Yersinia enterocolitica YopH tyrosine phosphatase; inhibition, % (no concentration beside the values); AID 898; 140,000 tested, 0.16% active; fluorescence Ex485/Em525; in the data active = inhibition above about 50%
RmlC RmlD mix: RmlC/RmlD inhibition, mixture screen; inhibition, % at 5.5 µM; 110,000 tested, 0.39% active; RmlC/RmlD coupled enzyme inhibition, 384-well mixture HTS; AID 1532; in the data active = inhibition above about 30%, passing the limit was not always enough
Active calls of the source: *; / = no result shown; + = active, no number.

SMILES	YopH PTP inh	RmlC RmlD mix
CCOC(=O)Cn1nc(-c2ccccc2)nc1-c1ccccc1	-8.8	10.0
COc1cc(-c2nc3cnccn3c2Nc2ccccc2)ccc1O	-3.0	39.8*
Oc1ccc2ccccc2c1C=NC12CN3CCN(CN(C3)C1)C2	81.5*	-16.6
CCCCn1c(NC(=O)c2ccccc2)c(C#N)c2nc3ccccc3nc21	59.7*	/
O=C(NC1CCCC1)C1CCCN1S(=O)(=O)c1cccc2cccnc12 (stereo unspecified)	-38.1	5.0
O=C(OCC(=O)N1CCc2ccccc2C1)c1cccc([N+](=O)[O-])c1	-8.5	/
CNCc1ccccc1Sc1ccc(O)c(O)c1	-17.0	/
CCNC(=O)c1cc2c(=O)n3cccc(C)c3nc2n(Cc2ccc(C)cc2)c1=N	-30.5	83.9*
CN(C)Cc1c(O)ccc2oc(Cc3ccccc3)cc12	-19.5	4.1
Cc1cc(=O)oc2cc(OCC(=O)OCC(=O)NCc3ccc4c(c3)OCO4)ccc12	-17.5	36.7*
CCOc1ccc(OCCCCN2CCCC2)cc1	2.2	-1.1
COCCNC(=O)c1cc2c(=O)n3cccc(C)c3nc2n(Cc2ccncc2)c1=N	-33.5	39.6*
CNC(=O)c1cc2cc(OC)ccc2oc1=N	-18.9	42.0*
C[C@@H](C(=O)Nc1ccc2ccccc2c1)[C@H]1C[C@]1(C)[C@H](NS(=O)(=O)c1ccccc1)c1ccccc1	-24.9	12.0
O=C(Nc1ccc(C(=O)N2CCCC2)cc1)Nc1ccc(Cl)cc1Cl	-16.2	/
Cc1cccn2c(=O)c3cc(C(=O)NC(C)C)c(=N)n(Cc4ccncc4)c3nc12	-34.2	/
CCOC(=O)/C(N=Nc1ccc(F)cc1)=C(/O)c1ccc([N+](=O)[O-])cc1	61.5*	/
O=C(NCc1ccccn1)c1coc(=O)c(Br)c1	-13.4	33.8*
O=C1C2=C(c3ccccc31)[N+](=O)[C@@H]1CCCC[C@@H]1N2[O-]	58.6*	11.8
COC(=O)C1=C(C(=O)OC)[C@@H]2N(C)c3ccccc3[C@@]23C[C@@H](CO)N(C(=O)NCCBr)C3=N1	/	0.0
CCOc1ccc(-c2nnc3ccc(SCC(=O)Nc4nc5ccc(C)cc5s4)nn23)cc1	-7.4	/
CC(C)(C)c1ccc(NC(=O)COC(=O)c2ccc([N+](=O)[O-])s2)cc1	-19.2	/
O=c1[nH]c(Nc2ccccn2)cc2ccccc12	/	32.4
CC(C)(C)C(=O)NC(=S)NCc1ccccc1	-15.3	/
COC(=O)CC(=O)CSc1nc2c(cc1C#N)CCC2	13.3	77.0*
SMILES	YopH PTP inh	RmlC RmlD mix
CC/C(=C\C1CCCCC1)C(NP(=O)(c1ccccc1)c1ccccc1)c1ccccc1 (stereo unspecified)	-17.6	-16.2
COC(=O)CSc1nnc(CNC(=O)c2cccc(C)c2)n1-c1ccccc1OC	75.9*	/
Cc1ccc(-n2c(C)cc(/C=C3\NC(=O)NC3=O)c2C)c(C)c1	-12.2	/
O=C1c2cccnc2C(=O)N1Cc1ccccc1	-40.9	8.3
CC1CCN(CCC(=O)N2CCCc3c2c(=O)oc2ccc(O)cc32)CC1	61.2*	-16.6
Cc1cc(C)c(NC(=O)COc2ccccc2C(=O)Nc2ccc3c(c2)oc2ccccc23)c(C)c1	-12.8	+
CCO[C@H]1OC(C(N)=O)=C[C@@H](C2CC2)[C@@H]1CCCO	/	5.4
O=C(CSc1nc2[nH]ncc2c(=O)[nH]1)N1CCCCC1	-19.0	/
CCn1c(N2CCN(C(=S)NCCc3ccccc3)CC2)nc2ccccc21	-18.6	-5.4
O=c1[nH]c(Nc2ccc(F)cc2)cc2ccccc12	90.3*	-15.4
CCOC(=O)c1ccc(NS(=O)(=O)c2cc(-c3nnnn3C(C)C)ccc2OC)cc1	61.6*	3.9
COC(=O)C1NC(=O)N2C(C(=O)OC)C(C)(C)S[C@H]12 (stereo partly specified)	/	7.7
CCCCNc1cc(NC(C)=O)cc2cc(OC)c(OC)cc12	79.6*	-8.6
CC(COc1ccccc1Cc1ccccc1)N1CCCCC1 (stereo unspecified)	/	-10.5
COC(=O)CSc1nnc(CNC(=O)c2ccccc2OC)n1C	-37.7	4.7
COC(=O)C1=C(C(=O)OC)[C@@H]2N(C)c3ccccc3[C@@]23C[C@@H](CO)N(C(=O)C2CCC2)C3=N1	/	-17.8
CC(=O)c1ccccc1NC(=O)Cn1c(=O)cnc2ccccc21	-42.3	/
N=c1c(C(=O)NCC2CCCO2)cc2c(=O)n3ccccc3nc2n1Cc1cccnc1 (stereo unspecified)	-23.2	45.3
C#CCNC(=O)C1=C[C@H](c2ccc(Br)cc2)C[C@H](OCCCCO)O1	/	-2.7
CCOC(=O)C(CC)/C(C)=N/NC(=O)c1ccc([N+](=O)[O-])cc1 (stereo unspecified)	-39.5	-7.3
CCOC(=O)c1c(C)oc2c1c(C=NCC1CCCO1)c(O)c1ccccc12 (stereo unspecified)	43.9	/
CC(C)CCOC(=O)C1C(c2ccccc2)C(C(=O)O)C1c1ccccc1 (stereo unspecified)	-34.7	-11.7
CNC(=O)C12CC3CC(CC(Cl)(C3)C1)C2	-9.0	/
O=C1[C@@H]2[C@@H]3C[C@@H]([C@H]4ON=C(c5ccc(Cl)cc5)[C@@H]34)[C@@H]2C(=O)N1C1CCCCC1	-14.8	/
CCOC(=O)C(NC(=O)NCc1ccc(F)cc1)(OCC)C(F)(F)F (stereo unspecified)	-14.5	/
SMILES	YopH PTP inh	RmlC RmlD mix
CCN(CC)CCCNC(=O)Cc1c(C(=O)O)n(C)c2ccccc12	52.1*	-7.6
CN(CC(=O)N1CCCc2c1c(=O)oc1ccc(O)cc21)Cc1ccccc1	51.0*	1.8
CCN(CC)c1ccc(N2C(=O)c3ccccc3C2=O)cc1	-16.9	7.2
COc1ccc2nc3oc(C(=O)N4CCN(c5cccc(Cl)c5)CC4)cc3cc2c1	-59.8	5.2
COc1ccccc1CN1[C@@H](CC(C)=O)c2cc(C(F)(F)F)ccc2S1(=O)=O	/	4.0
O=C(O)/C(=C\c1ccc(Br)cc1)c1ccc(S(=O)(=O)N2CCCCC2)s1	3.0	/
CC(C)=C(C#N)c1nc2ccccc2s1	11.6	-15.2
O=C(c1ccco1)N1CCN=C1SCc1cccnc1	-30.1	5.9
Cc1ccccc1Nc1cc2ccccc2c(=O)[nH]1	101.2*	4.1
CC(NC(=O)CCC1COc2ccccc2O1)c1ccccc1 (stereo unspecified)	-38.1	5.3
CCc1cc2c(NCC3CCCO3)nc(C)nc2s1 (stereo unspecified)	-14.6	11.8
CC(C)(C)C(=O)[C@@H]1[C@@H]2C(=O)N(Cc3ccccc3)C(=O)[C@@H]2[C@H]2c3ccccc3C=CN12	8.8	92.7
C=CCON1C(=O)c2ccccc2C1=O	-20.9	-9.8
O=C(O)CCNC(=O)c1ccc(N=Nc2ccc(O)c(C(=O)O)c2)cc1	/	4.0
CN(C)CCNC(=O)/C=N/O	4.4	/
O=C(NCc1ccccc1)c1onc(CSc2ccc(F)c(F)c2)c1C(=O)NCc1ccccc1	/	-7.7
